Screen size: about 320,000 compounds; about 8,000 (2.5%) were called active. Cut-off read from the data, not from the text of the source: active = activation above about 47%; inactive = the rest. What follows is part of a selection rich in actives, with near analogues and random picks from the rest.

For the test, the target named is Aryl hydrocarbon receptor (Homo sapiens) (UniProt P35869). The test is described as follows: AHR activators, primary screen, cell-based, luminescence, luciferase reporter, human (AID 2796).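 Note: 0% = vehicle wells and 100% = reference agonist.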 The conditions noted are these: AHR-responsive luciferase reporter cells, at 5 µM, stronger effect = higher value. Background: A reporter such as luciferase makes a cellular process visible.
Aryl hydrocarbon receptor (Homo sapiens), sequence (P35869 whole entry, looked up): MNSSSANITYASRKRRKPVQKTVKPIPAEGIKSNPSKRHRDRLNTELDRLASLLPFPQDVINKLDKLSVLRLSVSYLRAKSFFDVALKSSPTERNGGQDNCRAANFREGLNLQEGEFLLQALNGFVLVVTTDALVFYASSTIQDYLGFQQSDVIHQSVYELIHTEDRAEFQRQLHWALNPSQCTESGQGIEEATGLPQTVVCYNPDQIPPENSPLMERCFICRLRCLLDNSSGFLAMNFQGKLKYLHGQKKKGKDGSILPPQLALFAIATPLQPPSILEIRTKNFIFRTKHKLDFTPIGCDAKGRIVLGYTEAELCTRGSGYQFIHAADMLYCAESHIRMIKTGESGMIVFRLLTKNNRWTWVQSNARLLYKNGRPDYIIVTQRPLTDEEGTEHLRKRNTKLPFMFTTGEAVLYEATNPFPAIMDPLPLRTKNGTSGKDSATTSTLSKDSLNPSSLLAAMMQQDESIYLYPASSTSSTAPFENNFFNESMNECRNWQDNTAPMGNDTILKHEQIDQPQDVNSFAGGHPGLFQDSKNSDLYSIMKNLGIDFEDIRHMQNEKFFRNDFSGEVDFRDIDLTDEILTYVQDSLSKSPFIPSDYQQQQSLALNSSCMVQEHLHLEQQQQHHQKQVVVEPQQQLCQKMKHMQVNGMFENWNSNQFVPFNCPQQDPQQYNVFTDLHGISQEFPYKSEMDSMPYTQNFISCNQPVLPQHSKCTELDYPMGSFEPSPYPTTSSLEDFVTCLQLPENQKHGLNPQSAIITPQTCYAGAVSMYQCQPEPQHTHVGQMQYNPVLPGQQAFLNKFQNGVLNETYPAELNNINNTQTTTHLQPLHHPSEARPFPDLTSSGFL
`COCCNC(=O)CSc1nc2c(n1-c1ccccc1)CCCC2`: the activation is -0.48% (inactive).

Regarding `CN(C(=O)CSc1nncc2ccccc12)C1CCCCC1`, the activation is 8.04% (inactive).

In the case of `CCN(CC)c1ccc(C(=O)N/N=C/c2ccc(N3CCOCC3)cc2)cc1`, the activation was 19% (inactive).

For the compound `CCN(CCn1cccn1)Cc1cn[nH]c1-c1ccc(OC)cc1F`, the activation is 1.96% (inactive).

On to `COc1ccc(CCNc2nc(C)cc(C)n2)cc1OC`, for which the activation was 4.65% (inactive).

Take `Cc1ccc(C)c(N2CCN(C(=O)Cn3ncn4cccc4c3=O)CC2)c1`: the activation is 49.4% (active).

As to `COc1cc(/C=C2/C(=O)ON=C2C)ccc1OCc1ccccc1F`, the activation was 0.62% (inactive).

In the case of `Cc1cccc(C)c1NC(=O)CNC(=O)c1c(C)nn(-c2ccccc2)c1C`, the activation was 0.83% (inactive).

`Cc1ccc(S(=O)(=O)N2CCOCC2)cc1NC(=O)COC(=O)c1cnccn1`: the activation was 0.82% (inactive).

In the case of `COc1ccc(-c2[nH]nc(-c3ccccc3)c2-c2nc3ccccc3[nH]2)cc1`, the activation was 4.79% (inactive).

Take `O=C(CSc1nc(O)c(Cc2ccccc2)c(=O)[nH]1)Nc1nc2c(s1)CCCC2`: the activation is 1.1% (inactive).

For `Cc1cccc(-c2nc3ccccc3c(=O)n2NC(=O)Cc2ccc(Cl)cc2)c1`, the activation was -0.38% (inactive).

Turning to `O=C(CC1Nc2ccccc2NC1=O)Nc1ccccc1NC(=O)CC1Nc2ccccc2NC1=O` (stereo not drawn), the activation was 47.5% (active).

Regarding `O=C(NNS(=O)(=O)c1ccc(F)cc1)C1CCCCC1`, the activation was -0.99% (inactive).

Regarding `COc1ccc(OC)c(CNC(=O)CCc2nc(-c3cccs3)no2)c1`, the activation was 61.3% (active).

For `O=C(Cn1nnc(N2CCCCC2)n1)c1ccc(Cl)c(Cl)c1`, the activation was -3.18% (inactive).

`CCN(CC)C(=O)Oc1ccc(Br)cc1C(=O)Nc1ccc(F)c(Cl)c1`: the activation is 86.6% (active).

Turning to `COC(=O)c1ccc(/C=N/N2C(C)CCCC2C)cc1` (stereo not drawn), the activation is -0.9% (inactive).

With `CC(C)C(=O)Nc1c(O)c2ccccc2[nH]c1=O`, the activation is -0.12% (inactive).

Take `CC(Sc1nnc(COc2ccccc2)n1-c1ccccc1)C(=O)O` (stereo not drawn): the activation is -2.4% (inactive).

`COCC1CCCN(Cc2cn[nH]c2-c2cc3ccccc3o2)C1` (stereo not drawn): the activation was 4.44% (inactive).

`O=C(CCCN1C(=O)CSc2ncccc21)N1CCN(c2cccc(C(F)(F)F)c2)CC1`: the activation was 1.24% (inactive).

In the case of `COc1ccccc1N1CCN(C(=O)c2cc3c(-c4ccc(Cl)cc4)nn(C)c3s2)CC1`, the activation was 121% (active).

For `Cc1ccc(C)c(NC(=O)COC(=O)Cn2c(C)csc2=O)c1`, the activation is 2.35% (inactive).

With `O=C(NCCCNc1ccc([N+](=O)[O-])cc1Cl)c1ccccc1F`, the activation was -0.83% (inactive).

For the compound `CCCCNC(=O)C1CCCNC1=O` (stereo not drawn), the activation is -1.12% (inactive).

As to `Cc1csc(=O)n1CC(=O)Nc1ccc(S(C)(=O)=O)cc1`, the activation is -1.77% (inactive).

Take `O=C(COc1ccc(F)cc1Br)NCC1COc2ccccc2O1` (stereo not drawn): the activation was 2.44% (inactive).
